Measurements: PubChem BioAssay (NCI)
Several values for one entry are separate records, joined by “and”; a condition that tells them apart may be missing. Equal entries are not always repeated. The panel holds about 83,000 compounds, 20% with a hit somewhere; the sample as a whole holds those more often.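 Method: cells in 96-well plates; compound added at one concentration; 48 h incubation; percent growth measured; values under 10 scored active.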 Activity calls are given as the source filed them.

What was measured:
Assay in all cases: NCI-60 one-dose screen, 48 h (100 = growth as untreated, 0 = no growth, -100 = all killed)
[1] = system: NCI-H23 lung
[2] = system: NCI-H226 lung
[3] = system: NCI-H322M lung
[4] = system: HOP-62 NSCLC
[5] = system: NCI-H460 lung
[6] = system: HOP-92 NSCLC
[7] = system: NCI-H522 lung
[8] = system: 786-0 renal
[9] = system: COLO 205 colon; conditions: 10 µM unless noted
[10] = system: DU-145 prostate
[11] = system: K-562 leukemia
[12] = system: MALME-3M melanoma
[13] = system: MDA-MB-231 breast
[14] = system: RXF 393 renal
[15] = system: SF-268 CNS
[16] = system: SF-295 CNS
[17] = system: SF-539 CNS
[18] = system: UACC-257 melanoma
[19] = system: M14 melanoma
[20] = system: A549/ATCC NSCLC; conditions: 10 µM unless noted

Measured: growth

CC#C[C@]1(O)CC[C@H]2[C@@H]3CCC4=CC(=O)CCC4=C3[C@@H](c3ccc4c(c3)OCO4)C[C@@]21C
inactive: [1]; 10 µM 82.8% | [2]; 10 µM 85.2% | [3]; 10 µM 90% | [4]; 10 µM 81.3% | [5]; 10 µM 90.5% | [6]; 10 µM 66.1% | [7]; 10 µM 62.4% | [8]; 10 µM 69.5% | [9] 101% | [10]; 10 µM 101% | [11]; 10 µM 83% | [12]; 10 µM 97.8% | [13]; 10 µM 62.1% | [14]; 10 µM 69.5% | [15]; 10 µM 71.3% | [16]; 10 µM 58.5% | [17]; 10 µM 75% | [18]; 10 µM 90.1% | [19]; 10 µM 81.9%
active: [1]; 100 µM -8.63% | [2]; 100 µM -21.7% | [3]; 100 µM 7.01% | [4]; 100 µM -15.3% | [5]; 100 µM -45.9% | [6]; 100 µM -33.2% | [7]; 100 µM -37.9% | [8]; 100 µM -30.5% | [10]; 100 µM -13.9% | [11]; 100 µM 1.72% | [12]; 100 µM -29.8% | [13]; 100 µM -42.9% | [14]; 100 µM -50.7% | [15]; 100 µM -4.41% | [16]; 100 µM -41.1% | [17]; 100 µM -58.8% | [18]; 100 µM -38.7% | [19]; 100 µM -53.8%

COc1ccc(Cn2c(NCCN=C(N)N)nc(=O)n(Cc3ccc(F)cc3)c2=O)cc1
inactive: [1]; 10 µM unless noted 102% and 89.5% | [2]; 10 µM unless noted 97.3% and 95.3% | [3]; 10 µM unless noted 83% and 90.7% | [4]; 10 µM unless noted 71.6% and 85.7% | [5]; 10 µM unless noted 106% and 104% | [6]; 10 µM unless noted 82.8% | [7]; 10 µM unless noted 90.2% and 97.2% | [20] 108% and 107% | [8]; 10 µM unless noted 98.5% and 103% | [9] 105% and 97.8% | [10]; 10 µM unless noted 104% and 115% | [11]; 10 µM unless noted 89.6% and 94% | [12]; 10 µM unless noted 91.7% and 91.1% | [13]; 10 µM unless noted 107% and 103% | [14]; 10 µM unless noted 95.5% and 109% | [15]; 10 µM unless noted 61.8% and 52.5% | [16]; 10 µM unless noted 102% | [17]; 10 µM unless noted 102% and 89.7% | [18]; 10 µM unless noted 89.4% and 101% | [19]; 10 µM unless noted 97.9% and 100%

CN(C)CCCNC1=C(Cl)C(=O)c2ccccc2C1=O
80.4% (inactive) and -30.3% (active): [7]; 10 µM unless noted
122% (inactive) and 2.27% (active): [14]; 10 µM unless noted
active: [1]; 10 µM unless noted -41.4% and -79.2% | [9] -73.7% and -85.8% | [11]; 10 µM unless noted -46.7% and -23.9% | [12]; 10 µM unless noted -82.7% and -88.9% | [19]; 10 µM unless noted -87% and -99.1%
28.4% (inactive) and -96.6% (active): [18]; 10 µM unless noted
inactive: [2]; 10 µM unless noted 102% and 97.7% | [3]; 10 µM unless noted 92.4% and 98.7% | [4]; 10 µM unless noted 78.8% and 85.1% | [5]; 10 µM unless noted 78.9% and 83.8% | [6]; 10 µM unless noted 108% and 107% | [20] 94.3% and 85.1% | [8]; 10 µM unless noted 99.5% and 79.4% | [10]; 10 µM unless noted 75.2% and 31.7% | [13]; 10 µM unless noted 69.6% and 41.9% | [15]; 10 µM unless noted 102% and 75% | [16]; 10 µM unless noted 87% and 72.2% | [17]; 10 µM unless noted 102% and 101%

Cc1nnc(NC/C=C/c2ccccc2)s1
98.5% (inactive) and 2.04% (active): [1]; 10 µM unless noted
inactive: [2]; 10 µM unless noted 106% and 102% | [3]; 10 µM unless noted 88.5% and 112% | [4]; 10 µM unless noted 88.7% and 111% | [5]; 10 µM unless noted 105% and 108% | [6]; 10 µM unless noted 91.3% and 91.5% | [7]; 10 µM unless noted 112% | [20] 101% | [8]; 10 µM unless noted 100% and 102% | [9] 110% and 113% | [10]; 10 µM unless noted 104% and 106% | [11]; 10 µM unless noted 87.9% and 94.2% | [12]; 10 µM unless noted 99.6% | [13]; 10 µM unless noted 105% and 120% | [14]; 10 µM unless noted 102% | [15]; 10 µM unless noted 102% and 97.3% | [16]; 10 µM unless noted 99.7% | [17]; 10 µM unless noted 109% and 101% | [18]; 10 µM unless noted 96.9% | [19]; 10 µM unless noted 101% and 104%
